From PubChem
UGM FP inh: Mtb UDP-galactopyranose mutase inhibition | P9WIQ1 | purified UGM, fluorescence polarization probe displacement | inhibition, % at 10 µM | 320,000 tested, 0.06% active; in the data active means inhibition above about 10%, passing the limit was not always enough
RecA splice inh: inhibitors of M. tuberculosis RecA intein splicing; 290,000 tested, 0.75% active; cell-free RecA intein splicing, fluorescence; inhibition, % (no concentration beside the values); P9WHJ3; in the data active means inhibition above about 30%;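 further: 0% = vehicle wells and 100% = reference inhibitor control wells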
GDH-TPI inh: counter-screen for M. tuberculosis FBA inhibitors: GDH-TPI coupled enzymes. GDH-TPI coupled enzyme counterscreen, NADH absorbance. inhibition, % at 4.8 µM. 360,000 tested, 1.2% active; in the data active means inhibition above about 30%;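 further: 0% = DMSO wells and 100% = wells lacking the enzyme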
Mtb bLac sens: beta-lactam sensitization of Mtb H37Rv; M. tuberculosis H37Rv growth with meropenem, percent inhibition; inhibition, % at 25 µM; 330,000 tested, 0.27% active; AID 434955; call rule not given here;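 further: growth measured after seven days incubation then overnight dye step; 0% = bacteria only wells and 100% = bacteria with antibiotic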
Rv3671c protease: inhibits the M. tuberculosis serine protease Rv3671c. P9WHR9. inhibition, % at 5.96 µM. AID 2606. 320,000 tested, 0.048% active; in the data active means inhibition above about 38%;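 further: extracellular domain of Rv3671c used as enzyme; 0% = enzyme with DMSO and 100% = no enzyme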
Target sequence (P9WHR9 whole entry, looked up, the tested form may be a part): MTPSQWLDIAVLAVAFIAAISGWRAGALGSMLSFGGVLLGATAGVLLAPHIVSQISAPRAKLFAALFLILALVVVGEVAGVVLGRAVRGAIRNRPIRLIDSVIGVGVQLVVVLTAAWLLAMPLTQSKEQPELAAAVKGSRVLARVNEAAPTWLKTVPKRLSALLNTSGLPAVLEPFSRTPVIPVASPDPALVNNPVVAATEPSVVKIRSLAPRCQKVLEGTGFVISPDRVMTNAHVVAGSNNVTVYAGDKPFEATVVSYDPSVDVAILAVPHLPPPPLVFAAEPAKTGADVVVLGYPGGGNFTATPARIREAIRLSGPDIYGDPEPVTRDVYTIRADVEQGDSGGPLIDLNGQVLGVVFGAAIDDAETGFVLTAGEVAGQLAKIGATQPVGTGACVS
Mtb FBA inh: inhibits M. tuberculosis FBA enzyme | P9WQA3 | purified M. tuberculosis FBA, fluorescence read-out | inhibition, % at 1 µM | 360,000 tested, 2.3% active | AID 588726; in the data active means inhibition above about 27%;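 further: 0% = vehicle and 100% = reference inhibitor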
An asterisk follows results filed as active; · = no result shown; + = active, no number; ! = not confirmed by another sample. This is a sample that favours compounds with a hit; in the whole collection about 4% have one here.

SMILES | UGM FP inh | RecA splice inh | GDH-TPI inh | Mtb bLac sens | Rv3671c protease | Mtb FBA inh
COc1ccc2c(c1)c1ncn(CCCN3CCOCC3)c(=O)c1n2C | 2 | 3 | 9 | · | -7 | 170*
CC(C)c1ccc(/C=C2\SC(=O)N(CC(=O)NCCCn3ccnc3)C2=O)cc1 | 0 | 8 | 47* | 70 | 0 | 2
O=[N+]([O-])c1ccc(/C=N/n2cnc3ccccc32)s1 | 11* | 2 | 11 | 100 | -10 | -2
COc1ccc(OC)c(C2/C(=C(/O)c3ccccc3)C(=O)C(=O)N2Cc2ccco2)c1 (stereo not drawn) | 1 | 1 | 12 | -2 | 2 | -2
C=CCN1C(=O)N/C(=C/c2ccc(C)o2)C1=O | -5 | 1 | 19 | -10 | 7 | 6
CCOC(=O)N1CCN(C(=O)c2cc3c(=O)n4cccc(C)c4nc3s2)CC1 | -1 | -8 | 9 | 7 | -9 | 16
COc1ccc(-c2ccc(/C=N/N3C(=O)C4C5C=CC(C6CC56)C4C3=O)o2)c([N+](=O)[O-])c1 (stereo not drawn) | · | 2 | 15 | 5 | 5 | 1
O=S1(=O)N=C(Nc2nc3c(s2)CCCC3)c2ccccc21 | 1 | · | 36* | 88 | -1 | 1
C/C(=N\NC(=O)c1cc2ccccc2cc1O)c1cc2ccccc2o1 | 2 | -3 | 60* | 68 | 18 | -3
O=C(Nc1cccc(-c2nc3ncccc3o2)c1)c1ccc2c(c1)OCO2 | · | · | -5 | · | · | 4
CCOC(=O)C(=Cc1cc(=O)c(OC)co1)C(=O)OCC | · | 3 | 5 | · | · | -4
COC(=O)c1cc2c(s1)=NC=NP=2(N1CCOCC1)N1CCOCC1 | 3 | 0 | 31*! | -2 | -6 | 1
COc1ccc(/C=C/C(=O)N(c2ccccn2)C2CCCCC2)cc1OC | 0 | 0 | 83* | 2 | -6 | 6
CCN(CC)CC(=O)c1c[nH]c2ccc(C)cc12 | -2 | 2 | 3 | -7 | -5 | -1
O=C(O)c1ccc2c(c1)C(=O)N(c1ccc([N+](=O)[O-])cn1)C2=O | 1 | 6 | 36* | -3 | -1 | -1
Cn1c(C(=O)O)cc2c(=O)n3ccccc3nc21 | 8 | -416 | 13 | -8 | 10 | +
N#Cc1sc(NCc2ccccc2)nc1Cl | 0 | 11 | 1 | -4 | -4 | -1
CC(C)C(NC(=O)c1ccccc1F)C(=O)NCc1ccc(S(=O)(=O)N2CCOCC2)cc1 (stereo not drawn) | · | · | 2 | · | · | 3
CCCCCCCOc1ccc(OC(=O)c2ccncc2)cc1 | 3 | 5 | 5 | 98 | -1 | 2
O=[N+]([O-])c1ccc(SCCc2ccncc2)cc1 | 3 | -5 | 42*! | -6 | -3 | -3
CC(C)NC(=O)CSc1nc(-c2ccccc2)cs1 | · | -2 | -3 | · | · | -4
NC(=O)c1ccsc1NC(=O)COC(=O)c1ccccc1F | 0 | · | 1 | 4 | -5 | 2
O=C(c1cccs1)c1no[n+]([O-])c1C(=O)c1cccs1 | 11* | 5 | 2 | 6 | 1 | -2
Cc1cc2oc(C(=O)NCc3ccccc3)cc(=O)c2cc1C | 0 | -2 | 15 | 1 | 3 | 5
Cn1cnnc1SCC(=O)Nc1cc(C(F)(F)F)ccc1N1CCOCC1 | 0 | -2 | 1 | -3 | -34 | 0
SMILES | UGM FP inh | RecA splice inh | GDH-TPI inh | Mtb bLac sens | Rv3671c protease | Mtb FBA inh
Cc1c(/C=C(\C#N)C(=O)NCc2ccccc2)cc(C#N)n1C | -3 | -5 | 35* | 5 | -7 | -4
CCCN(CCC)CCCNC(=S)Nc1ccc2nc(N3CCN(C)CC3)cc(C)c2c1 | -1 | -3 | 32* | 4 | 6 | 14
COc1ccc(C2CC(c3cccc(C(F)(F)F)c3)=NN2c2ccc(S(N)(=O)=O)cc2)cc1 (stereo not drawn) | · | · | 4 | · | · | +
Cc1ccc(S(=O)(=O)c2c(N)n(CCCN(C)C)c3nc4ccccc4nc23)cc1 | 4 | -40 | 42* | -1 | 0 | 128*
COc1ccc(NC(=O)c2ccc(-c3ccc(C(C)=O)cc3)o2)cn1 | 3 | · | 32* | 6 | -8 | 19
CCc1nc(N2CCCC2)c(C#N)c2c1CCCC2 | 1 | 11 | 13 | 41 | 8 | 10
COn1c(-c2ccccc2)nc2c1CCc1nonc1-2 | 1 | 0 | 4 | -9 | -1 | 5
CCNC(=O)COc1ncnc2scc(-c3ccc(F)cc3)c12 | 3 | -3 | -12 | -4 | -8 | -5
COc1ccc(C2CC(c3ccccc3)=NN2c2ccc(/C=N/NC(=O)c3ccncc3)cc2)cc1 (stereo not drawn) | -1 | -77 | 2 | 99 | -9 | -2
O=C(Cc1ccc(S(=O)(=O)N2CCOCC2)s1)N1CCN(S(=O)(=O)c2ccccc2[N+](=O)[O-])CC1 | · | · | -2 | · | · | -1
Cc1ccc(S(=O)(=O)c2c(N)n(CC3CCOC3)c3nc4ccccc4nc23)cc1 (stereo not drawn) | 0 | -15 | 22 | -6 | -4 | +
COc1ccc(CNC(=O)CCc2cc(OC)c(OC)c(OC)c2)cc1 | -2 | 2 | 2 | -1 | -3 | -1
Cc1cc(C)cc(C(=O)/C=C2\NC(=O)CS2)c1 | 1 | 2 | 39* | -6 | -19 | -3
CCN(C(=O)c1cc2c(s1)-c1ccccc1OC2)c1cc(OC)ccc1OC | 0 | 9 | 21 | 6 | -22 | 2
CCOc1cc(/C=N\Nc2nc(Nc3ccccc3)nc(N3CCOCC3)n2)ccc1OC(=O)c1ccco1 | 1 | 3 | 15 | 94 | -80 | 0
Cc1ccc(C(=O)NC2CC(C)(C)NC(C)(C)C2)cc1 | 3 | · | 3 | -1 | 0 | 2
Cn1c(C(=O)N2CCOCC2)cc2c(=O)n3ccccc3nc21 | 1 | -416 | 26 | -2 | -1 | +
CC(=O)O[C@@H]1[C@H](Oc2c(O)c(C)c3c4c2[C@H](C)CC[C@H]4[C@H](C)C[C@@H]3C=C(C)C)O[C@@H](C)[C@@H](O)[C@H]1O | · | · | -2 | · | · | 0
CCOP(=O)(OCC)c1nc(-c2cccc3ccccc23)oc1NCc1ccccc1 | 0 | · | 10 | 2 | 5 | +
CC(=O)Nc1nc2c(F)cccc2s1 | 0 | 1 | 5 | 2 | 2 | 1
CC(=O)COc1ccc2c3c(c(=O)oc2c1C)CCCCC3 | 2 | 0 | 16 | 74 | 9 | 115*
CCN(CC)c1ccc(/C=N/NC(=O)c2nnn(-c3nonc3N)c2C(C)C)c(O)c1 | 1 | -4 | 10 | 23 | -11 | 1
COc1ccc(Cc2nc3ccc(C(=O)NC4CCOC4)cc3o2)cc1OC (stereo not drawn) | · | · | 6 | · | · | -2
Cc1ccc(NC(=O)c2cc(NC(=O)/C=C\C(=O)O)ccc2N2CCCCC2)cc1 | -1 | 48* | 16 | -2 | 0 | 1
O=C(CCN1CCc2ccccc2C1)Nc1ccccc1F | 0 | 1 | 1 | 2 | -4 | -4
O=C(c1ccccc1)[C@@H]1[C@@H](C(=O)c2ccc(F)cc2)[C@@]2(C(=O)Nc3ccccc32)[C@H]2c3ccccc3C=CN12 | 0 | 31* | 6 | 56 | -42 | -2
